Reference: PubChem BioAssay (NCATS)
Inconclusive results are not listed. Active and inactive are the calls of the source. Calls come from the whole dose curve; as a rule, active = well fitted inhibition curve with a large enough effect; inconclusive = small, poorly fitted or top-dose-only effect, or effect the other way; inactive = flat fitted curve, though single readings scatter.

Target: ATP-dependent 6-phosphofructokinase (Trypanosoma brucei brucei) (UniProt O15648)
Test: qHTS Assay to Find Inhibitors of T. brucei phosphofructokinase: hit validation (AID 492961); note: series mostly up to about 51 µM
Method in brief: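 Luminescence from ADP-Glo reports ADP generated as T. brucei PFK (1.25 nM) phosphorylates 0.5 mM fructose-6-phosphate using 0.1 mM ATP. Reactions ran 45 min at room temperature, pH 8.0.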

ATP-dependent 6-phosphofructokinase (Trypanosoma brucei brucei), sequence (O15648 whole entry, looked up): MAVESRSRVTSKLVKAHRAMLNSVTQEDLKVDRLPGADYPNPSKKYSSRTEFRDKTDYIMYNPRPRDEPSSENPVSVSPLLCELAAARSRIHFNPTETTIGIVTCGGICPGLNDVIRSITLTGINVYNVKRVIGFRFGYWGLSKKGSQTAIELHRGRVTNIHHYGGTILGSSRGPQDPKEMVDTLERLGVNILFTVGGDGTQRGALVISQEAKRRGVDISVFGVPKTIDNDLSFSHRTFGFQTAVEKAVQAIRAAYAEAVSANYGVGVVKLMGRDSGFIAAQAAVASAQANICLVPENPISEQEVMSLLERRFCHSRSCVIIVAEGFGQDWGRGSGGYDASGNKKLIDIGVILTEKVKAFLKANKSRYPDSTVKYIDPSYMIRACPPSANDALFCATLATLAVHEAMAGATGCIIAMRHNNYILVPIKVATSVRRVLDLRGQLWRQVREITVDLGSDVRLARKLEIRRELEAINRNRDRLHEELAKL

## CCC(C)(Oc1ccc(C2(c3ccc(OC(C)(CC)C(=O)O)cc3)CCCCC2)cc1)C(=O)O (stereo unspecified)
  outcome: inactive

## O=C(O)c1cn(-c2ccc(F)cc2)c2cc(N3CCNCC3)c(F)cc2c1=O
  outcome: inactive

## C[C@H](Cn1cnc2c(N)ncnc21)OCP(=O)(O)O
  outcome: inactive

## O=C(CS(=O)Cc1ccco1)NCC=CCOc1cc(CN2CCCCC2)ccn1 (stereo unspecified)
  outcome: inactive

## Cc1cc(=O)oc2cc(O)ccc12
  outcome: inactive

## COC1=C(OC)C(=O)C(CCCCCCCCCCO)=C(C)C1=O
  outcome: inactive
